Reference: PubChem BioAssay (NCATS)
Records with an inconclusive call do not appear. Where a call stands in place of a potency, no number is given. Activity calls are given as the source filed them. Calls follow the shape of the dose curve; as a rule, active = well fitted curve in the direction sought with a large enough effect; inconclusive = small, poorly fitted or top-dose-only effect, or another doubt; inactive = no such curve, though single readings can be large; an effect the other way counts as inactive or inconclusive.

What was measured:
[1] = P-glycoprotein substrates identified in KB-3-1 adenocarcinoma cell line, qHTS therapeutic library screen (AID 1346986); also: nearly all actives have a fitted effect of over 60% in size
Summary of the method: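 72 h cell-killing screen, 500 cells/well, CellTiter-Glo luminescence. Paired lines KB-3-1/KB-8-5-11; P-gp dependence checked by tariquidar co-treatment and HEK-293 MDR-19 versus empty-vector cells.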

[2] = P-glycoprotein substrates identified in KB-8-5-11 adenocarcinoma cell line, qHTS therapeutic library screen (AID 1346987); also: nearly all actives have a fitted effect of over 65% in size
Summary of the method: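 Compounds are pinned in dose-response onto KB-8-5-11 cells (500 cells/well, colchicine-free medium) and left 72 h at 37 degree C. CellTiter-Glo luminescence then yields AC50 values.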

SMILES | Potency [1] | Potency [2]
CN(C)c1ccc(C2O[C@@H](c3ccccc3)C[C@H](c3ccccc3)O2)cc1 (some centres undefined) | inactive | inactive
OC[C@H]1O[C@@H](OC[C@H]2O[C@@H](OCc3ccccc3)[C@H](O)[C@@H](O)[C@@H]2O)[C@H](O)[C@@H](O)[C@@H]1O | inactive | inactive
O=C(O)/C=C/c1ccc(O[C@@H]2O[C@H](CO)[C@@H](O)[C@H](O)[C@H]2O)cc1 | inactive | inactive
CC1(C)[C@H]2C[C@H](C/C=C\CCCC(=O)O)[C@@H](NC(=O)c3csc4ccc(O)cc34)[C@@H]1C2 | inactive | inactive
CC1CCCCCCCc2cc(O)cc(O)c2C(=O)O1 (centres undefined) | inactive | inactive
Cc1occc(=O)c1O[C@@H]1O[C@H](COC(=O)CC(C)(O)CC(=O)O)[C@@H](O)[C@H](O)[C@H]1O (some centres undefined) | inactive | inactive
O=C(O)c1ccc(NC(=O)[C@H](CC2CCCC2)n2cnc(C(F)(F)F)c2)nc1 | inactive | inactive
CC(NC(=O)[C@H](Cc1ccccc1)NC(=O)OCc1ccccc1)C(=O)CF (some centres undefined) | inactive | inactive
C/C=C1/[C@H](O[C@@H]2O[C@H](CO)[C@@H](O)[C@H](O)[C@H]2O)OC=C2C(=O)O[C@@H]3C[C@@H](C(C)CO)[C@H](COC(=O)C[C@H]21)[C@H]3C (some centres undefined) | inactive | inactive
CC1=C[C@H](O)[C@H]2C(C)(C)CCC[C@]2(C)[C@@]1(O)CO | inactive | inactive
C#CCCCn1cc(-c2cccc3c2N[C@@H](C)CC(=O)N3)cn1 | inactive | inactive
CC(=O)O[C@H]1C[C@@H](O)C(C)(C)C2C[C@@H](OC(C)=O)[C@]3(C)C(CC[C@@]4(C)[C@H](c5ccoc5)OC(=O)[C@H]5O[C@]543)[C@]21C (some centres undefined) | inactive | inactive
